# Assay results from PubChem BioAssay (NCI).
# This is part of a sample that, as a whole, favours compounds with a hit. Of some 83,000 tested, about 20% had one in any assay.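 Testing used 96-well plates and a 48-hour single-concentration exposure. Example: -40 means 40% of the starting cells died.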 The source made the active and inactive calls. The calls were made as follows: active = growth percent below 10; inactive = the rest.
# Tested on: OVCAR-4 ovarian
# Assay: NCI-60 one-dose screen, 48 h (100 = growth as untreated, 0 = no growth, -100 = all killed)
# Conditions: 10 µM
row,Structure (SMILES),growth
1,Cc1ccc(F)cc1N/C=c1\s/c(=C(\C#N)C(=O)Nc2ccccc2)n(-c2ccccc2)c1=O,-26.9% (active)
2,COc1ccc([C@H]2C(C(=O)c3ccc(Cl)cc3)C3(N[C@@H]2c2ccccc2)C(=O)Nc2ccc(Cl)cc23)cc1 (some centres undefined),20.4% (inactive)
3,O=C1Nc2cc(-c3ccc(NC(=O)c4cccc([N+](=O)[O-])c4)cc3)ccc2/C1=C/c1ccc[nH]1,52.3% (inactive)
4,CCCn1c(=O)c2[nH]c(-c3ccc(OCc4nc5ccc(F)cc5[nH]4)cc3)nc2n(CCC)c1=O,-2.86% (active)
5,CCCS(=O)(=O)c1oc(-c2ccc(F)cc2)nc1S(=O)(=O)c1ccc(F)cc1,-90.7% (active)
6,O=C(CSc1nnc(-c2c[nH]c3ccccc23)n1-c1ccccc1)Nc1ccc(C(=O)/C=C/c2ccc(Br)cc2)cc1,91.2% (inactive)
7,CCOC(=O)C1=C(N)N(c2ccc(Cl)cc2)C2=C(C(=O)CC(C)(C)C2)C1c1ccc(N2CCOCC2)cc1 (centres undefined),105% (inactive)
8,COc1ccc2[nH]cc(/C=N/Nc3ccc(Br)cn3)c2c1,53.2% (inactive)
9,O/N=C(\CSc1nnc(-c2c[nH]c3ccccc23)n1-c1ccccc1)c1ccc(Cl)cc1,-81.3% (active)
10,COc1ccc2[nH]c(O)c(N=NC(=O)COc3ccc(NC(=O)Nc4ccc(Cl)c(Cl)c4)cc3)c2c1,-92.7% (active)
11,C=C1CC[C@H](C(=C)C)[C@H]2C=C(C)C(=O)C3=C(C(=O)[C@@](C)(O)C3)[C@H]12,-81.8% (active)
12,O=S(=O)(Nc1ncccn1)c1ccc(-n2c(-c3ccccc3)nc(-c3ccccc3)c2-c2ccccc2)cc1,94.1% (inactive)
13,COc1cccc(/C=C2\N=C(C)N(CCc3ccc(S(N)(=O)=O)cc3)C2=O)c1,104% (inactive)
14,CN(C)c1ccc(/C=C/C(=O)c2ccc(NC(=O)CN3C(=O)NC(C)(c4ccccc4)C3=O)cc2)cc1 (centres undefined),55.4% (inactive)
15,O=C(O)CCCCCCCCCCN1C(=O)/C(=C/c2cnc(-c3ccccc3)s2)SC1=S,96.1% (inactive)
16,O=C1N/C(=N\c2nccs2)S/C1=C\c1cccs1,30.9% (inactive)
17,O=C(CNc1nc(-c2ccccc2)cs1)Nc1ccccc1,35% (inactive)
18,COc1cc2c3c(n(CCCNC(C)C)c(=O)c2cc1OC)-c1nc2c(cc1C3=O)OCO2,49.8% (inactive)

row,Structure (SMILES),growth
1,Cc1cccc(-c2nc(Nc3ccccc3C(=O)O)c3ccccc3n2)c1,41.9% (inactive)
2,Oc1ccc(/C=C2\CCCc3cc4ccc(O)cc4[o+]c32)c(O)c1,42.9% (inactive)
3,N#Cc1ccc(-c2nn(-c3ccc(C(=O)O)cc3)cc2CNc2ccc(Cl)cc2)cc1,85.2% (inactive)
4,COc1ccc2nc(Cl)c(-c3cc(-c4ccccc4)nc(=S)[nH]3)cc2c1,90.1% (inactive)
5,Cc1ccc(NC(=O)c2ccc(-n3c(=O)[nH]c4ccccc4c3=O)cc2)cc1,98.8% (inactive)
6,Nc1nc(Nc2ccc(Cl)cc2)n(Cc2cccc(Br)c2)n1,9.75% (active)
7,O=C(CN1CCN(c2ncnc3c2cnn3-c2ccccc2)CC1)Nc1nncs1,13.6% (inactive)
8,O=c1c2ccccc2nc(COc2ccccc2)n1/N=C/c1ccc(N2CCOCC2)cc1,40.4% (inactive)
9,Cn1c(O)c(N=Nc2nc(-c3cc4ccccc4oc3=O)cs2)c2cc(Br)ccc21,80.9% (inactive)
10,C/C(=N\NC(N)=S)c1ccc(Nc2nc(SC(C)C)nc(-c3ccccc3)c2C#N)cc1,57.7% (inactive)
11,COc1ccc(/C=C/C(=O)c2ccc(N3CCN(C)CC3)cc2)c(C(F)(F)F)c1,43.9% (inactive)
12,Nc1n[nH]c2cccc(C#Cc3cccc(NC(=O)Nc4cc(C(F)(F)F)cc(C(F)(F)F)c4)c3)c12,-3.45% (active)
13,O=C(Nc1ccc(Cl)c([N+](=O)[O-])c1)Nc1ccc(Cl)c([N+](=O)[O-])c1,23.2% (inactive)
14,O=C(Nc1nc2ccc([N+](=O)[O-])cc2s1)Nc1cc(Cl)ccc1I,0.91% (active)
15,O=C1CCC(N2Cc3cc(NC(=O)COc4ccccc4)ccc3C2=O)C(=O)N1 (centres undefined),72.2% (inactive)
16,O=C(c1ccc(-n2c(=O)[nH]c3ccccc3c2=O)cc1)N1CCOCC1,114% (inactive)
17,CN1CCc2c(sc3ncnc(N/N=C/c4cn(-c5ccccc5)nc4-c4ccc(Cl)cc4)c23)C1,-9.33% (active)
18,C=CC(=O)Nc1ccc(C(=O)/C=C/c2ccc(N(C)CCF)cc2)c(O)c1,19.8% (inactive)

# Tested on: SK-OV-3 ovarian
# Assay: as above
# Conditions: 10 µM
row,Structure (SMILES),growth
1,Cc1ccc(F)cc1N/C=c1\s/c(=C(\C#N)C(=O)Nc2ccccc2)n(-c2ccccc2)c1=O,78.1% (inactive)
2,COc1ccc([C@H]2C(C(=O)c3ccc(Cl)cc3)C3(N[C@@H]2c2ccccc2)C(=O)Nc2ccc(Cl)cc23)cc1 (some centres undefined),17.3% (inactive)
3,O=C1Nc2cc(-c3ccc(NC(=O)c4cccc([N+](=O)[O-])c4)cc3)ccc2/C1=C/c1ccc[nH]1,115% (inactive)
4,CCCn1c(=O)c2[nH]c(-c3ccc(OCc4nc5ccc(F)cc5[nH]4)cc3)nc2n(CCC)c1=O,-41.3% (active)
5,CCCS(=O)(=O)c1oc(-c2ccc(F)cc2)nc1S(=O)(=O)c1ccc(F)cc1,83.3% (inactive)
6,O=C(CSc1nnc(-c2c[nH]c3ccccc23)n1-c1ccccc1)Nc1ccc(C(=O)/C=C/c2ccc(Br)cc2)cc1,88.3% (inactive)
7,CCOC(=O)C1=C(N)N(c2ccc(Cl)cc2)C2=C(C(=O)CC(C)(C)C2)C1c1ccc(N2CCOCC2)cc1 (centres undefined),109% (inactive)
8,COc1ccc2[nH]cc(/C=N/Nc3ccc(Br)cn3)c2c1,65.7% (inactive)
9,O/N=C(\CSc1nnc(-c2c[nH]c3ccccc23)n1-c1ccccc1)c1ccc(Cl)cc1,-1.58% (active)
10,COc1ccc2[nH]c(O)c(N=NC(=O)COc3ccc(NC(=O)Nc4ccc(Cl)c(Cl)c4)cc3)c2c1,-12.4% (active)
11,C=C1CC[C@H](C(=C)C)[C@H]2C=C(C)C(=O)C3=C(C(=O)[C@@](C)(O)C3)[C@H]12,-89.1% (active)
12,O=S(=O)(Nc1ncccn1)c1ccc(-n2c(-c3ccccc3)nc(-c3ccccc3)c2-c2ccccc2)cc1,101% (inactive)
13,COc1cccc(/C=C2\N=C(C)N(CCc3ccc(S(N)(=O)=O)cc3)C2=O)c1,112% (inactive)
14,CN(C)c1ccc(/C=C/C(=O)c2ccc(NC(=O)CN3C(=O)NC(C)(c4ccccc4)C3=O)cc2)cc1 (centres undefined),117% (inactive)
15,O=C(O)CCCCCCCCCCN1C(=O)/C(=C/c2cnc(-c3ccccc3)s2)SC1=S,130% (inactive)
16,COc1ccc(-c2ccc(/C=N/NC(=O)c3[nH]c4ccc(Br)cc4c3-c3ccccc3)s2)cc1,117% (inactive)
17,O=C1N/C(=N\c2nccs2)S/C1=C\c1cccs1,39.3% (inactive)
18,O=C(CNc1nc(-c2ccccc2)cs1)Nc1ccccc1,11.2% (inactive)
19,COc1cc2c3c(n(CCCNC(C)C)c(=O)c2cc1OC)-c1nc2c(cc1C3=O)OCO2,26.5% (inactive)

row,Structure (SMILES),growth
1,Cc1cccc(-c2nc(Nc3ccccc3C(=O)O)c3ccccc3n2)c1,76.7% (inactive)
2,Oc1ccc(/C=C2\CCCc3cc4ccc(O)cc4[o+]c32)c(O)c1,86.3% (inactive)
3,N#Cc1ccc(-c2nn(-c3ccc(C(=O)O)cc3)cc2CNc2ccc(Cl)cc2)cc1,123% (inactive)
4,COc1ccc2nc(Cl)c(-c3cc(-c4ccccc4)nc(=S)[nH]3)cc2c1,37.4% (inactive)
5,Cc1ccc(NC(=O)c2ccc(-n3c(=O)[nH]c4ccccc4c3=O)cc2)cc1,82.5% (inactive)
6,Nc1nc(Nc2ccc(Cl)cc2)n(Cc2cccc(Br)c2)n1,-2.59% (active)
7,O=C(CN1CCN(c2ncnc3c2cnn3-c2ccccc2)CC1)Nc1nncs1,28.1% (inactive)
8,O=c1c2ccccc2nc(COc2ccccc2)n1/N=C/c1ccc(N2CCOCC2)cc1,64.5% (inactive)
9,Cn1c(O)c(N=Nc2nc(-c3cc4ccccc4oc3=O)cs2)c2cc(Br)ccc21,57.7% (inactive)
10,O=c1nc(-c2ccccc2)cc(-c2cc3ccccc3nc2Cl)[nH]1,84.8% (inactive)
11,C/C(=N\NC(N)=S)c1ccc(Nc2nc(SC(C)C)nc(-c3ccccc3)c2C#N)cc1,90% (inactive)
12,COc1ccc(/C=C/C(=O)c2ccc(N3CCN(C)CC3)cc2)c(C(F)(F)F)c1,63.7% (inactive)
13,Nc1n[nH]c2cccc(C#Cc3cccc(NC(=O)Nc4cc(C(F)(F)F)cc(C(F)(F)F)c4)c3)c12,-28.9% (active)
14,O=C(Nc1ccc(Cl)c([N+](=O)[O-])c1)Nc1ccc(Cl)c([N+](=O)[O-])c1,79.4% (inactive)
15,O=C(Nc1nc2ccc([N+](=O)[O-])cc2s1)Nc1cc(Cl)ccc1I,-9.56% (active)
16,O=C1CCC(N2Cc3cc(NC(=O)COc4ccccc4)ccc3C2=O)C(=O)N1 (centres undefined),99.2% (inactive)
17,O=C(c1ccc(-n2c(=O)[nH]c3ccccc3c2=O)cc1)N1CCOCC1,124% (inactive)
18,CN1CCc2c(sc3ncnc(N/N=C/c4cn(-c5ccccc5)nc4-c4ccc(Cl)cc4)c23)C1,64% (inactive)
19,C=CC(=O)Nc1ccc(C(=O)/C=C/c2ccc(N(C)CCF)cc2)c(O)c1,3.61% (active)
